According to ChEMBL document CHEMBL2218924, “A broad activity screen in support of a chemogenomic map for kinase signalling research and drug discovery” (Biochem J, 2013):

Key:
[1] = target: T1, Ephrin type-A receptor 3 (Homo sapiens) (UniProt P29320); conditions: at 10 µM
T1 sequence (whole entry): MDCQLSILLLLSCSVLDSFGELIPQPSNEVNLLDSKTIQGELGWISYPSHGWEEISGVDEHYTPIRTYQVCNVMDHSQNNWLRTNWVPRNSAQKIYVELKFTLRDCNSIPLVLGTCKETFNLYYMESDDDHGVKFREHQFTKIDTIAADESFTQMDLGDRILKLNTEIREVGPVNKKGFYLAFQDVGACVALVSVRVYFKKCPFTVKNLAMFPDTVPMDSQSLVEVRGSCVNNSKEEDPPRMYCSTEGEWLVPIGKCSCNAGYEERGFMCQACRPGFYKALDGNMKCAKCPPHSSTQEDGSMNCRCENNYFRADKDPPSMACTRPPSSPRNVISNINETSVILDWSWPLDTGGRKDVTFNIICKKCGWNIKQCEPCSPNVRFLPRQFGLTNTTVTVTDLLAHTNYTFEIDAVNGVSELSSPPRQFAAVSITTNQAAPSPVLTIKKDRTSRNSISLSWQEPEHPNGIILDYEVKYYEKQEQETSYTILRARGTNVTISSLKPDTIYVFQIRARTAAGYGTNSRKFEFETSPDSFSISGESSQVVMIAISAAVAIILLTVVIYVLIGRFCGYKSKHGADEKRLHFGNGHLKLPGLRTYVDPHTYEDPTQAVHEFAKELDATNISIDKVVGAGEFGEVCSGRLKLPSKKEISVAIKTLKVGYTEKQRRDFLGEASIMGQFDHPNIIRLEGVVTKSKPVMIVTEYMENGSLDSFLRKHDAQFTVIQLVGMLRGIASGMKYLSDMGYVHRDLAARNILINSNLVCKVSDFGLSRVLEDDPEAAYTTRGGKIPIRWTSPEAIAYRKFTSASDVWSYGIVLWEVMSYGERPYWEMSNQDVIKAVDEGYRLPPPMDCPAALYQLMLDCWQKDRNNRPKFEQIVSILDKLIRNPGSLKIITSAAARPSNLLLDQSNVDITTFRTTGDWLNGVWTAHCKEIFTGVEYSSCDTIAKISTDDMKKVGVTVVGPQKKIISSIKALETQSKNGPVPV

[2] = target: Ephrin type-A receptor 7 (Homo sapiens) (UniProt Q15375); conditions: at 10 µM
[3] = target: Focal adhesion kinase 1 (Homo sapiens) (UniProt Q05397); conditions: at 1 µM
[4] = target: Ephrin type-A receptor 5 (Homo sapiens) (UniProt P54756); conditions: at 1 µM
[5] = target: Ephrin type-A receptor 5 (Homo sapiens) (UniProt P54756); conditions: at 10 µM
[6] = target: Ephrin type-A receptor 7 (Homo sapiens) (UniProt Q15375); conditions: at 1 µM
[7] = target: T2, Ephrin type-A receptor 8 (Homo sapiens) (UniProt P29322); conditions: at 10 µM
T2 sequence (whole entry): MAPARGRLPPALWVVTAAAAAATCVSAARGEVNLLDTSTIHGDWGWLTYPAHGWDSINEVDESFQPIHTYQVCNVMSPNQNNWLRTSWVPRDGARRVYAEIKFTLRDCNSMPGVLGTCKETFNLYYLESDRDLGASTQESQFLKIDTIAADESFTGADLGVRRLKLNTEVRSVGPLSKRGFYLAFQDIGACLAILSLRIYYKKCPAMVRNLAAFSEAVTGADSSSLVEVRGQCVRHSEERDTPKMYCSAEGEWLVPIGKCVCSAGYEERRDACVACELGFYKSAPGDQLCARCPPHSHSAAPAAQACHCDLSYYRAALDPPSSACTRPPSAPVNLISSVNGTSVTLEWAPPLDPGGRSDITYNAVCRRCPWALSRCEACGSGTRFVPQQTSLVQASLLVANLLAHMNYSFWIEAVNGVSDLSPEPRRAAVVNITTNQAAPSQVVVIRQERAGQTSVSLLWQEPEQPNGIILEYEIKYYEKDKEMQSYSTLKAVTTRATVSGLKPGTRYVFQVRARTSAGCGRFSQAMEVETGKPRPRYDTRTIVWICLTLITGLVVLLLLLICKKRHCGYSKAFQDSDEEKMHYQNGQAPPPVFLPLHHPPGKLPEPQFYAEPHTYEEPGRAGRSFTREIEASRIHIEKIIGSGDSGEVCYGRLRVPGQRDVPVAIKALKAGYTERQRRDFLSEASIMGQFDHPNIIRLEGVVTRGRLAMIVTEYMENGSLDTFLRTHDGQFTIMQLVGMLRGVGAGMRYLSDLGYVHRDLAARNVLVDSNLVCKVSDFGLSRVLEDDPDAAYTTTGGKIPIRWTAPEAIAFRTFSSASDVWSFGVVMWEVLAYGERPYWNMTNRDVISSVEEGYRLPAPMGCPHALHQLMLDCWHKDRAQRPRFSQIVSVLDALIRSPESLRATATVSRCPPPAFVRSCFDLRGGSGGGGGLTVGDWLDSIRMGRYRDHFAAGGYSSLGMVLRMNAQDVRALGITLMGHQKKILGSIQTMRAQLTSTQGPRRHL

[8] = target: T3, Ephrin type-B receptor 1 (Homo sapiens) (UniProt P54762); conditions: at 10 µM
T3 sequence (whole entry): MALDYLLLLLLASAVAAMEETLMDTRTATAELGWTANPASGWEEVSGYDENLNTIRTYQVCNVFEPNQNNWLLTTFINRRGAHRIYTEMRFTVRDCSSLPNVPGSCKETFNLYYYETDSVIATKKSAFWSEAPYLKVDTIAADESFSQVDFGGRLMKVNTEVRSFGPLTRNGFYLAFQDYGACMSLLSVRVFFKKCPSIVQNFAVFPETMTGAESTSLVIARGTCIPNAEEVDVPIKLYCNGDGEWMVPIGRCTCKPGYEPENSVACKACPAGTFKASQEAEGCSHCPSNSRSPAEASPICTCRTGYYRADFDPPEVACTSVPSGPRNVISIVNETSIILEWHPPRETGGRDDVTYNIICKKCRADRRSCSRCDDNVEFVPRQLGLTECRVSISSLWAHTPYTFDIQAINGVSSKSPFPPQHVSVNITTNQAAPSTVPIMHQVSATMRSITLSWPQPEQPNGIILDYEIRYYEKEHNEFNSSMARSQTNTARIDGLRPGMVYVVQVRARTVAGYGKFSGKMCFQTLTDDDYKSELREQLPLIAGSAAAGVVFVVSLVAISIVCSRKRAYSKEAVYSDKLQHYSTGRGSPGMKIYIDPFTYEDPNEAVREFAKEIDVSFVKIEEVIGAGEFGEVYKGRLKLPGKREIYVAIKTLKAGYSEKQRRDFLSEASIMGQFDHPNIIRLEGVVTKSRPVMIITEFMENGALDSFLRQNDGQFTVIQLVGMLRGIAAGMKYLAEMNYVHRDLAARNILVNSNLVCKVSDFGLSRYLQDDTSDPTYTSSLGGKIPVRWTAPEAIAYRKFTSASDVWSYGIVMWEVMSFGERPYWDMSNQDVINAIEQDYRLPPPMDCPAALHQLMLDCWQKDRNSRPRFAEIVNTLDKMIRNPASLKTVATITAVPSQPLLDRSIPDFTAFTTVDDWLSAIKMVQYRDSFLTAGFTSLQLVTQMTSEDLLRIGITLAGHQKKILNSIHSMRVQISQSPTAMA

[9] = target: T4, Ephrin type-B receptor 2 (Homo sapiens) (UniProt P29323); conditions: at 10 µM
T4 sequence (whole entry): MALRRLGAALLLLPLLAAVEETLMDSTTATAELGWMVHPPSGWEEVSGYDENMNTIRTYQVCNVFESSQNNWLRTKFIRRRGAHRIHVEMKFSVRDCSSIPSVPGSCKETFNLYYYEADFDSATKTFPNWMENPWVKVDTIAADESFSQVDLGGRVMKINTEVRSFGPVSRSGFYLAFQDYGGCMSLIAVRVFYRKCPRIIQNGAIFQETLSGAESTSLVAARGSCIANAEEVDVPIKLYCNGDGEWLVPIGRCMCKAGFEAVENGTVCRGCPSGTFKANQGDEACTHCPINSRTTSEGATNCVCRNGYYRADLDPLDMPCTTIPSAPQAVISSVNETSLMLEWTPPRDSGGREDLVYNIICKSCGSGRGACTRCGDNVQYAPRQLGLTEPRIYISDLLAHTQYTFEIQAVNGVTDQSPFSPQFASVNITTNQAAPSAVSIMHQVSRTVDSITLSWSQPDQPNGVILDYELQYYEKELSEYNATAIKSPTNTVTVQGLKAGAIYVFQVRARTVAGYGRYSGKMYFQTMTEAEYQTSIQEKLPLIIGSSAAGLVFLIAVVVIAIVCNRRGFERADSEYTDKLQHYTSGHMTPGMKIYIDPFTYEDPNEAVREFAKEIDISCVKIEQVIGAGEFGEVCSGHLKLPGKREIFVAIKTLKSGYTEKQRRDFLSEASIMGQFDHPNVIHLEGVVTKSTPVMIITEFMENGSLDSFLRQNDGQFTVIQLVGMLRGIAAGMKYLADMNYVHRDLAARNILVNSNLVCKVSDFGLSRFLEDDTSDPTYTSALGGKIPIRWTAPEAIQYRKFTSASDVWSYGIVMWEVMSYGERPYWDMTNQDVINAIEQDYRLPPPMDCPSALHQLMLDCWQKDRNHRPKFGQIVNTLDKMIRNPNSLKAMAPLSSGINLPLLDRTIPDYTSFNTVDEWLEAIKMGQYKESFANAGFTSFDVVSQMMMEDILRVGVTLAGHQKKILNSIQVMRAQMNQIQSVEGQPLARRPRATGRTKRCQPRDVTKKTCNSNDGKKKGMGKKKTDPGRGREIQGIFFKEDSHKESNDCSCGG

[10] = target: T5, Ephrin type-B receptor 3 (Homo sapiens) (UniProt P54753); conditions: at 10 µM
T5 sequence (whole entry): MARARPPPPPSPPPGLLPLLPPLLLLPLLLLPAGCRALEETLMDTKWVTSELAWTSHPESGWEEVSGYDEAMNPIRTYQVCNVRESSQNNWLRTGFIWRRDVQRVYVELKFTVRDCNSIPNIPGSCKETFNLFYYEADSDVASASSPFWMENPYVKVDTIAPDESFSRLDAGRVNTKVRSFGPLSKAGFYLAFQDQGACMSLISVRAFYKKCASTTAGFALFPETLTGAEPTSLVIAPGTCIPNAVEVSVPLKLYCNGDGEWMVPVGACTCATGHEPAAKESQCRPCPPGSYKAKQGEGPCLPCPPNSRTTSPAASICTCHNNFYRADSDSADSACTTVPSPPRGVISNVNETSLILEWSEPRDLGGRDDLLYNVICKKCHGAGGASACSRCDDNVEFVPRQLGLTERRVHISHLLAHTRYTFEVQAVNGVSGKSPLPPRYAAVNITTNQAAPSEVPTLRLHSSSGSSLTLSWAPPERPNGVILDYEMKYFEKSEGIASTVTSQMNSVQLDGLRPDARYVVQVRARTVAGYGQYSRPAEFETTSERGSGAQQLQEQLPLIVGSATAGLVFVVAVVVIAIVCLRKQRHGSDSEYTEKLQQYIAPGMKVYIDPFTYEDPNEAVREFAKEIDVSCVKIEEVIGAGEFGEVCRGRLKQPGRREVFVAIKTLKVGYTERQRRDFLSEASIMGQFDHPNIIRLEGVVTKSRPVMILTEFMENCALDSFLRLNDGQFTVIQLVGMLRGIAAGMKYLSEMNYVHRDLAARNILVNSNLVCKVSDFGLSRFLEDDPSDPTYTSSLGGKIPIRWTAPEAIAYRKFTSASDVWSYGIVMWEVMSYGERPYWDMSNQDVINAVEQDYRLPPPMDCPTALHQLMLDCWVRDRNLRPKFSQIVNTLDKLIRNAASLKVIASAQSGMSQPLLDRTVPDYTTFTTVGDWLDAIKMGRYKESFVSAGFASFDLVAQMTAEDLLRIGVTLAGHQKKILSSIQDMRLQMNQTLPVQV

[11] = target: T6, Ephrin type-B receptor 4 (Homo sapiens) (UniProt P54760); conditions: at 1 µM
T6 sequence (whole entry): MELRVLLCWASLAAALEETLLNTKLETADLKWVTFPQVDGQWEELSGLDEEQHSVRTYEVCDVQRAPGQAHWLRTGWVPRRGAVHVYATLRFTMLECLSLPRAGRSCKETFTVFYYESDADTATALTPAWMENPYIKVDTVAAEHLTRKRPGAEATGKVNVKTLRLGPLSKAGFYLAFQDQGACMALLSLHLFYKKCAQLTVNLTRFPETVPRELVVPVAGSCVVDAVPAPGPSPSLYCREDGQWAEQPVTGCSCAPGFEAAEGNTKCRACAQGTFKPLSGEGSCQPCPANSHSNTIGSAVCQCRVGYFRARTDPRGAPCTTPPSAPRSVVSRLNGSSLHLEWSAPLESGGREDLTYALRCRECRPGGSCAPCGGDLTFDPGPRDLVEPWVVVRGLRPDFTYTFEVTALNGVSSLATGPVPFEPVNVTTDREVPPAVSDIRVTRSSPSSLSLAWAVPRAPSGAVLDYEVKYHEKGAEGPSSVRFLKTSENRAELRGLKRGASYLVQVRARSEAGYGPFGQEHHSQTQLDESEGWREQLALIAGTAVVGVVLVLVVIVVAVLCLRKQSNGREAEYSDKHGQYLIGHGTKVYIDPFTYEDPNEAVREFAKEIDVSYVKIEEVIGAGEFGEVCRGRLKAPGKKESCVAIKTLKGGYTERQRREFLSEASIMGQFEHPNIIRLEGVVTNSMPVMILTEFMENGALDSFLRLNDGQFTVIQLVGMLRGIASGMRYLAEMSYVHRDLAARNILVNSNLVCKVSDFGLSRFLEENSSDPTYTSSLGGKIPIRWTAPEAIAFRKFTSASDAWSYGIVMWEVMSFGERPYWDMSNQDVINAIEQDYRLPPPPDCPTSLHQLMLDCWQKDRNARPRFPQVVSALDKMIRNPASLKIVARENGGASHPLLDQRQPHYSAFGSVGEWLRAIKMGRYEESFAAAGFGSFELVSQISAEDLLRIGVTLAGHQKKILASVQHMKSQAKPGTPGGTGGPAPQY

[12] = target: T6, Ephrin type-B receptor 4 (Homo sapiens); conditions: at 10 µM
[13] = target: Receptor tyrosine-protein kinase erbB-4 (Homo sapiens) (UniProt Q15303); conditions: at 1 µM
[14] = target: Receptor tyrosine-protein kinase erbB-4 (Homo sapiens) (UniProt Q15303); conditions: at 10 µM

Sequence of Ephrin type-A receptor 7 (Homo sapiens) (Q15375 28-998 limits assumed): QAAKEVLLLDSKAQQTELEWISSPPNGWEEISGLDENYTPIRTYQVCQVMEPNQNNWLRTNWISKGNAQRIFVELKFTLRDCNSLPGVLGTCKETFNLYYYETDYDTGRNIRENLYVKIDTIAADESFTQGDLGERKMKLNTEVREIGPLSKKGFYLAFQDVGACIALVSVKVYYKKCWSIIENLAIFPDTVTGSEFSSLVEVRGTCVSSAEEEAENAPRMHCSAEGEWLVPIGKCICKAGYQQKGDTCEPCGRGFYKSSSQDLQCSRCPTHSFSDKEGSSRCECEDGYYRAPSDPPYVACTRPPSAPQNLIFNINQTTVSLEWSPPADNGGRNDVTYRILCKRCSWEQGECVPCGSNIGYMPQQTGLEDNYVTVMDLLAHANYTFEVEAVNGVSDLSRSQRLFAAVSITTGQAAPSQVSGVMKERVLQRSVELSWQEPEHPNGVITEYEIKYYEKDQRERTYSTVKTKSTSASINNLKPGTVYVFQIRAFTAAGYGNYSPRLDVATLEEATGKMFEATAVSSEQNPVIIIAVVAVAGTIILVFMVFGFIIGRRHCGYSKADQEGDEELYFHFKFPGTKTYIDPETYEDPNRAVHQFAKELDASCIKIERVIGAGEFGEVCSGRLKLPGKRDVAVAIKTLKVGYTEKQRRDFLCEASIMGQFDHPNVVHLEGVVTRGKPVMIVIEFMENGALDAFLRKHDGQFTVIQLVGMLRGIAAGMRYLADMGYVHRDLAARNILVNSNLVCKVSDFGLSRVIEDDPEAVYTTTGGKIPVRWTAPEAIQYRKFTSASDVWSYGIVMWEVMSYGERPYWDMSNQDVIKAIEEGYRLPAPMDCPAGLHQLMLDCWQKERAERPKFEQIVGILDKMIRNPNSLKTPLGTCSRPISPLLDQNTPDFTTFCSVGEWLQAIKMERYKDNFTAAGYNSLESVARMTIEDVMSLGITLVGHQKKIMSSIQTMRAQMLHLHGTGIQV
Sequence of Ephrin type-A receptor 5 (Homo sapiens) (P54756 whole entry): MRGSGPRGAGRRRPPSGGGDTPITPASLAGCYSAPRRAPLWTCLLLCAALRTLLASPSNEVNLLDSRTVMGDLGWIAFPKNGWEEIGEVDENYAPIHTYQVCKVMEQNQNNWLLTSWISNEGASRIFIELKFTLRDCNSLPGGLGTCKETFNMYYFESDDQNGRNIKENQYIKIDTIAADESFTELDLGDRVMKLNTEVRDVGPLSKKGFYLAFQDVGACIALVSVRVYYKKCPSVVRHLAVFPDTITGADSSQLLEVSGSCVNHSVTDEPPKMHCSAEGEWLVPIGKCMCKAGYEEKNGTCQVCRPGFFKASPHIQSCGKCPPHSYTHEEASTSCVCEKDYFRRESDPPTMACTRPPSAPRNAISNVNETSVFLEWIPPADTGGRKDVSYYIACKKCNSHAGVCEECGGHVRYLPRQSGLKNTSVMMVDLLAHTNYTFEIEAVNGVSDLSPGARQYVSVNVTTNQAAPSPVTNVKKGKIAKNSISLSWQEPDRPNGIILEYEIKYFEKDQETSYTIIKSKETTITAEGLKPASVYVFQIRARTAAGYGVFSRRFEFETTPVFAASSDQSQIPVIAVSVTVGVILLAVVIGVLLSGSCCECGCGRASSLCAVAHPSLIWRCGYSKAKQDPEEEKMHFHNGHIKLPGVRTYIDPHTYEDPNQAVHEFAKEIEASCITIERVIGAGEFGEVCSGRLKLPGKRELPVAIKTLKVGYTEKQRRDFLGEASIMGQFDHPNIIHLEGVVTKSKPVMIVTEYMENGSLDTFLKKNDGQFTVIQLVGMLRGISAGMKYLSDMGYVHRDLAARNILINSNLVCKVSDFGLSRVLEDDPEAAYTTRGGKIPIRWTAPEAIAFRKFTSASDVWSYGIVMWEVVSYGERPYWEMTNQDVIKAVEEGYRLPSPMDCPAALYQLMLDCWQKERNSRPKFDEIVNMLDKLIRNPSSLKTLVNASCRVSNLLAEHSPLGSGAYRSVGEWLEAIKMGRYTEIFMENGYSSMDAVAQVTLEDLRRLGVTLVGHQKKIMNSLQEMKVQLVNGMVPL
Sequence of Focal adhesion kinase 1 (Homo sapiens) (Q05397 2-1052 limits assumed): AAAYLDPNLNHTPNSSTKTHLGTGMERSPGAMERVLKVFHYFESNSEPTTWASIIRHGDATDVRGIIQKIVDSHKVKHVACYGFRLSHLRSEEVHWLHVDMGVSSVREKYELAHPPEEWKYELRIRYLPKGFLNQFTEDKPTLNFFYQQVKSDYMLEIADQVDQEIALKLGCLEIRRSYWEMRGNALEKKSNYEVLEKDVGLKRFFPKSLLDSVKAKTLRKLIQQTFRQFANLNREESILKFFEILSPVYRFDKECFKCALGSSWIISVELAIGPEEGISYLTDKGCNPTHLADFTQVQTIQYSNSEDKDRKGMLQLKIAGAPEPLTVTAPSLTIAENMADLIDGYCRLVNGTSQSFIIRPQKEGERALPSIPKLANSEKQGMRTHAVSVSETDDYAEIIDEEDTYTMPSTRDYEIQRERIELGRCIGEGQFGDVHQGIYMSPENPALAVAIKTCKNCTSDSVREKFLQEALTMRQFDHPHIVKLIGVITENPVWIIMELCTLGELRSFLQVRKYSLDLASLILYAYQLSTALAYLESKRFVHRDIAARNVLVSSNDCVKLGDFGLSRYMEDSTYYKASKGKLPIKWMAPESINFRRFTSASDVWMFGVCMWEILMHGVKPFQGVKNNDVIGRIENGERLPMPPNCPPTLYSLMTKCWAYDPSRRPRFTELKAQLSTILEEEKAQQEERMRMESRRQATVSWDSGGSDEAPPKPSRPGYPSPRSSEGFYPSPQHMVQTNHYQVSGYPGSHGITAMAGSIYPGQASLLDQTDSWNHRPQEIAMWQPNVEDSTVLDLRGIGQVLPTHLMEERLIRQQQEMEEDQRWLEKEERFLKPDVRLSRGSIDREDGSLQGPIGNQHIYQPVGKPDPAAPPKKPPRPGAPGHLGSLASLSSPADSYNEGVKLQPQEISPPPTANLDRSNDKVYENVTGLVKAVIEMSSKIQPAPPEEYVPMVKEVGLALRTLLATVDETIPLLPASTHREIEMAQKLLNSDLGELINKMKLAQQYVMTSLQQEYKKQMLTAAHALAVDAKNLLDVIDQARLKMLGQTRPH
Sequence of Receptor tyrosine-protein kinase erbB-4 (Homo sapiens) (Q15303 whole entry): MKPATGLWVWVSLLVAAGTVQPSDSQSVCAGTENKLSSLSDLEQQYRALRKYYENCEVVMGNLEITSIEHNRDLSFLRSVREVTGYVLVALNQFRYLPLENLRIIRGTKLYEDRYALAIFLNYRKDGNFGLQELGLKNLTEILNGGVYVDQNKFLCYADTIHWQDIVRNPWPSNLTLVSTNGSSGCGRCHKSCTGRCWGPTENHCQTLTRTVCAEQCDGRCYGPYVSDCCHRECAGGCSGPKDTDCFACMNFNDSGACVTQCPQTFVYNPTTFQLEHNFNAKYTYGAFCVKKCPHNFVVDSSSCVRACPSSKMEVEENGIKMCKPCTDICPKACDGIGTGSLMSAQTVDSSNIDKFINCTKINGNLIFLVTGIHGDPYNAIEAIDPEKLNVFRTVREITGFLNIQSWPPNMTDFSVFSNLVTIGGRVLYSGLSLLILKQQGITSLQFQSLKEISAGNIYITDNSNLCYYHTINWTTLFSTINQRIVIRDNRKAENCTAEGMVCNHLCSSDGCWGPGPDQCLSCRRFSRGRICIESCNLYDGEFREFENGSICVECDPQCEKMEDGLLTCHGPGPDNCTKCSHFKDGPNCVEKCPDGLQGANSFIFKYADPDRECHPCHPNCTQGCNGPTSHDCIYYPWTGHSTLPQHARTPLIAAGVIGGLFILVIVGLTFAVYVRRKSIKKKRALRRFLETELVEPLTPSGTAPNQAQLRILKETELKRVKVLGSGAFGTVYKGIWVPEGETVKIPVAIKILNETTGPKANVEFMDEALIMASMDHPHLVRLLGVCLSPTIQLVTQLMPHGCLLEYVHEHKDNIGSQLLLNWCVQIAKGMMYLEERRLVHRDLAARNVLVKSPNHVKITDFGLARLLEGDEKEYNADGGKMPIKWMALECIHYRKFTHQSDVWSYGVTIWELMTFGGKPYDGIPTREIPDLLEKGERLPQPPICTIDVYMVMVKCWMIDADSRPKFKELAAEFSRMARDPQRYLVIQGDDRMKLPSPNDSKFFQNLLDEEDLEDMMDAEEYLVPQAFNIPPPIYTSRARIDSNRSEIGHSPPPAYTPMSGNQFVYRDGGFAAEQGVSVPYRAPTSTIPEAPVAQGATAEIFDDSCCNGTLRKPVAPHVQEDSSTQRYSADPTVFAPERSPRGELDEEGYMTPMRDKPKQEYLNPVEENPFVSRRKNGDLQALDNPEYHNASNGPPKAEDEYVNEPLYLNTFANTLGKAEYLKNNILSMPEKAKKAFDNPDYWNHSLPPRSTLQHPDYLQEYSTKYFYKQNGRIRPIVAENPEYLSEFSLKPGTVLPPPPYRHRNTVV

Row | SMILES | residual activity [1] | residual activity [2] | residual activity [3] | residual activity [4] | residual activity [5] | residual activity [6] | residual activity [7] | residual activity [8] | residual activity [9] | residual activity [10] | residual activity [11] | residual activity [12] | residual activity [13] | residual activity [14]
1 | Cc1cc(C)c(/C=C2\C(=O)Nc3ccccc32)[nH]1 | 80% | 52% | 52% | – | – | – | – | – | – | – | – | – | – | –
2 | O=C(c1cc2cc(O)ccc2[nH]1)c1cc2cc(O)ccc2[nH]1 | – | 66% | 112% | 78% | 32% | 83% | 73% | 28% | 24% | 126% | 72% | 13% | 73% | 63%
